Test results: PubChem BioAssay AID1159580 (chemical genetic matrix, 2015)
The campaign covered roughly 5,500 compounds. About 2,000 (36%) were called active. Not shown: some 18% with an inconclusive outcome. Cut-off read from the data, not from the text of the source: active = normalized growth mostly below about 0.91 (no sharp cut-off); inconclusive = no clear call, values can overlap the other calls; inactive = mostly above about 0.92. The list shows a part of the results.

Assay: chemical genetic growth profiling, strain panel (AID 1159580);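 note: tested at 20 µM; growth read once vehicle control cultures reached saturation at 30 °C; 1 = growth at the plate median or of vehicle wells; lower values mean less growth of the strain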
Conditions: S. cerevisiae deletion strains, growth OD

Measured: normalized growth

CC(=O)O[C@@H]1CC2C(C)(C)[C@H](O)C=C[C@]2(C)C2CC[C@@]3(C)[C@H](c4ccoc4)OC(=O)C4OC43[C@@]21C (stereo not given in full)
inactive: locus YAL021C, strain ccr4, active compounds read low 1.02 | locus YAL026C, strain drs2, active compounds read low 1.03 | locus YAL030W, strain snc1, active compounds read low 1.01 | locus YBL061C, strain skt5, active compounds read low 1.02 | locus YBR009C, strain hhf1, active compounds read low 1.02 | locus YBR023C, strain chs3, active compounds read low 1.03 | locus YBR171W, strain sec66, active compounds read low 1.01 | locus YBR231C, strain swc5, active compounds read low 1.02 | locus YBR279W, strain paf1, active compounds read low 1.02 | locus YCL011C, strain gbp2, active compounds read low 1.02 | locus YCL016C, strain dcc1, active compounds read low 1.02 | locus YCL061C, strain MRC1, active compounds read low 1.01 | locus YCL069W, strain vba3, active compounds read low 1.02 | locus YCR088W, strain abp1, active compounds read low 1.02 | locus YDL005C, strain med2, active compounds read low 1.01 | locus YDL040C, strain nat1, active compounds read low 1.02 | locus YDR001C, strain nth1, active compounds read low 1.01 | locus YDR069C, strain doa4, active compounds read low 1.04 | locus YDR137W, strain rgp1, active compounds read low 1.03 | locus YDR159W, strain sac3, active compounds read low 1.03 | locus YDR195W, strain ref2 1.06 | locus YDR297W, strain sur2, active compounds read low 1.01 | locus YDR334W, strain swr1, active compounds read low 1.02 | locus YDR335W, strain msn5, active compounds read low 1.02 | locus YDR392W, strain spt3, active compounds read low 0.963 | locus YEL003W, strain gim4, active compounds read low 1.02 | locus YEL037C, strain rad23, active compounds read low 1.02 | locus YEL061C, strain CIN8 (second series), active compounds read low 1.01 | locus YER015W, strain faa2, active compounds read low 1.02 | locus YER016W, strain bim1, active compounds read low 1.02 | locus YER111C, strain swi4, active compounds read low 1.02 | locus YER155C, strain BEM2 (second series), active compounds read low 1.03 | locus YFR010W, strain ubp6, active compounds read low 1.03 | locus YGL167C, strain pmr1, active compounds read low 1.02 | locus YGL173C, strain kem1, active compounds read low 1.02 | locus YGL227W, strain vid30, active compounds read low 1.02 | locus YGL240W, strain doc1, active compounds read low 1.02 | locus YGL253W, strain hxk2, active compounds read low 1.01 | locus YHR013C, strain ard1, active compounds read low 1.04 | locus YHR027C, strain rpn1, active compounds read low 1.02 | locus YHR030C, strain SLT2, active compounds read low 0.999 | locus YHR079C, strain IRE1, active compounds read low 0.99 | locus YHR142W, strain chs7, active compounds read low 1.02 | locus YJL092W, strain hpr5, active compounds read low 1.02 | locus YJL095W, strain BCK1 (second series), active compounds read low 1.02 | locus YJL095W, strain BCK1, active compounds read low 1 | locus YJL115W, strain asf1, active compounds read low 1.02 | locus YJL129C, strain trk1, active compounds read low 1.04 | locus YJL154C, strain vps35, active compounds read low 1.01 | locus YJL164C, strain tpk1, active compounds read low 0.998 | locus YJL166W, strain qcr8, active compounds read low 1.01 | locus YJL187C, strain SWE1, active compounds read low 1.01 | locus YJR066W, strain TOR1, active compounds read low 0.963 | locus YKL160W, strain elf1, active compounds read low 1.01 | locus YKR026C, strain gcn3, active compounds read low 0.998 | locus YKR091W, strain srl3, active compounds read low 1.02 | locus YLL001W, strain dnm1, active compounds read low 1.01 | locus YLL026W, active compounds read low 1.02 | locus YLL041C, strain sdh2, active compounds read low 1.01 | locus YLR027C, strain aat2, active compounds read low 1.01 | locus YLR113W, strain HOG1, active compounds read low 0.95 | locus YLR221C, strain rsa3, active compounds read low 1.01 | locus YLR258W, strain gsy2, active compounds read low 1.02 | locus YLR262C, strain YPT6 (second series), active compounds read low 1.02 | locus YLR320W, strain mms22, active compounds read low 1.01 | locus YLR342W, strain FKS1, active compounds read low 1.03 | locus YLR357W, strain rsc2, active compounds read low 1.03 | locus YLR370C, strain arc18, active compounds read low 1.02 | locus YLR384C, strain iki3, active compounds read low 1.02 | locus YML120C, strain ndi1, active compounds read low 1.02 | locus YMR058W, strain fet3, active compounds read low 1.02 | locus YMR125W, strain sto1, active compounds read low 1.03 | locus YMR129W, active compounds read low 1.01 | locus YMR205C, strain PFK2, active compounds read low 1.02 | locus YMR231W, strain pep5, active compounds read low 1.02 | locus YNL071W, strain lat1, active compounds read low 1.02 | locus YNL183C, strain NPR1, active compounds read low 0.955 | locus YNL209W, strain ssb2, active compounds read low 1.02 | locus YNL248C, strain rpa49, active compounds read low 1.01 | locus YNL322C, strain KRE1 (second series), active compounds read low 1.02 | locus YNR049C, strain mso1, active compounds read low 1.02 | locus YOR001W, strain rrp6, active compounds read low 1.01 | locus YOR070C, strain gyp1, active compounds read low 1.02 | locus YOR080W, strain dia2, active compounds read low 1.03 | locus YOR083W, strain WHI5, active compounds read low 1 | locus YOR106W, strain vam3, active compounds read low 1.01 | locus YOR231W, strain MKK1, active compounds read low 0.945 | locus YOR265W, strain rbl2, active compounds read low 1.02 | locus YOR270C, strain vph1, active compounds read low 1.04 | locus YOR290C, strain snf2, active compounds read low 0.982 | locus YPL051W, strain arl3, active compounds read low 1 | locus YPL078C, strain atp4, active compounds read low 1.01 | locus YPL106C, strain sse1, active compounds read low 1.04 | locus YPL240C, strain hsp82, active compounds read low 1.02 | locus YPL256C, strain CLN2, active compounds read low 0.962
